Consider 33 compounds from PubChem BioAssay AID489043 (National Center for Advancing Translational Sciences (NCATS), 2010).

Each structure is given as a SMILES string. Records with an inconclusive call do not appear. Active and inactive are the calls of the source. Calls follow the shape of the dose curve; as a rule, active = well fitted activation curve with a large enough effect; inconclusive = small, poorly fitted or top-dose-only effect; inactive = flat fitted curve, though single readings scatter.
Potency is read from the fitted curve at half-maximal effect.

The target in the experiment is Relaxin receptor 2 (Homo sapiens) (UniProt Q8WXD0). Description: qHTS Assay for Agonists of the Relaxin Receptor RXFP1: RXFP2 Hit Validation. Also: nearly all actives have a fitted effect of over 65% in size. The following applies: HEK293 RXFP2 cAMP TR-FRET, 30 min; series mostly up to 115 µM; activation: at the top concentration. The procedure, abridged: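 Selectivity counter-assay for cAMP accumulation: RXFP2-HEK293 cells given compounds with Ro 20174 for 30 min at 37C, then lysed for TR-FRET cAMP detection. Data scaled to 29 nM porcine relaxin (100%); Hill-equation EC50.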
Relaxin receptor 2 (Homo sapiens), sequence (Q8WXD0 whole entry, looked up): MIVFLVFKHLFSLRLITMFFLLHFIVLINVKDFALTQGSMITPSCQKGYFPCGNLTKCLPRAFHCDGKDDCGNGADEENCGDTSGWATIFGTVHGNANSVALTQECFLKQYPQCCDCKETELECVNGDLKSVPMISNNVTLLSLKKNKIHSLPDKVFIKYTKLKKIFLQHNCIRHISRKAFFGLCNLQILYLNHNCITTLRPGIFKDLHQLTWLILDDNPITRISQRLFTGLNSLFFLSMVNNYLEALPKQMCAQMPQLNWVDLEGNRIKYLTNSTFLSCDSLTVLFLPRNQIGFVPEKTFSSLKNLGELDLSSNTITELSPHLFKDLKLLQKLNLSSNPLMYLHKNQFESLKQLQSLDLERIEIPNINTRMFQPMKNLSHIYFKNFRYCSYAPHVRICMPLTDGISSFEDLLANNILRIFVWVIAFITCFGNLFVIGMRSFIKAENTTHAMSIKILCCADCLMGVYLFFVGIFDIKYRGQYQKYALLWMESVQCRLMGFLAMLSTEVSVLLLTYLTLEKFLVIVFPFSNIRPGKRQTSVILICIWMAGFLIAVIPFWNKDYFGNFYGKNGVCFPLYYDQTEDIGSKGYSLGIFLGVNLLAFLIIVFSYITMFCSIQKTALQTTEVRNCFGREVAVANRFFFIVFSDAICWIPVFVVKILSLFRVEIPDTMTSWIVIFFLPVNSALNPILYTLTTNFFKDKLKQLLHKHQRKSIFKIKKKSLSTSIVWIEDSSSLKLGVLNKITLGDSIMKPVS
For `CC(NC(=O)c1ccccc1NC(=O)c1ccco1)C(=O)O` (stereo not drawn), the “activation” value was 4.16% [at 125 µM] (inactive).
On to `Cn1c(=O)c2c(ncn2CC(=O)NC2CCCCC2)n(C)c1=O`, for which the Potency was 48.9 µM (active).
For the compound `CCC(=O)Nc1ccc(-n2nnnc2SCC(=O)NNC(=O)c2ccco2)cc1`, the “activation” value is -5% (inactive).
For the compound `COC(=O)c1c(N2C(=O)CC(Sc3ncccc3C(=O)O)C2=O)sc(C)c1C` (stereo not drawn), the “activation” value was -7.17% (inactive).
Same read-out and setting: next, `O=C(Nc1ccccc1C(=O)NCc1ccco1)c1ccco1`: 13% [at 125 µM] (inactive).
Still for that read-out and setting: next, `Nc1c(S(=O)(=O)O)cc(NC(=O)c2ccccc2)c2c1C(=O)c1ccccc1C2=O`: -16.6% (inactive).
For the compound `CCc1ccc2n(-c3ccc(OC)cc3)c([S-])c(C(=O)Nc3cc(C)cc(C)c3)[n+]2c1`, the Potency is 30.8 µM (active).
As to `Cc1cc(C)c(NC(=O)CS(=O)CC(=O)Nc2ccc(F)cc2F)c(C)c1` (stereo not drawn), the “activation” value was 4.28% (inactive).
Regarding `COc1ccc(S(=O)(=O)N2CCOCC2)cc1NC(=O)CSc1ncnc2ccccc12`, the Potency is 24.5 µM (active).
Same read-out and setting: the result for `CCN(CC)S(=O)(=O)c1cccc(N=Nc2c(O)c3ccccc3oc2=O)c1` reads 34.6 µM (active); that for `N#CCCSc1ncnc2c1oc1ccccc12`, 19.4 µM (active).
With `Cc1ccc(C(=O)Nc2ccccc2C(N)=O)o1`, the “activation” value was -1.39% [at 125 µM] (inactive).
For `Cn1c2ccccc2c2nnc(SCC(=O)Nc3cccc(C(=O)O)c3)nc21`, the Potency was 30.9 µM (active).
Still for that read-out and setting: next, `CCN(CC)S(=O)(=O)c1ccc(C)c(NC(=O)Cn2cnc3cc([N+](=O)[O-])ccc3c2=O)c1`: 30.9 µM (active); `O=C(NC1CCCCCC1)c1cc2c(=O)n3ccccc3nc2s1`: 38.9 µM (active).
As to `O=C(O)CSc1ccnc2cc(Cl)ccc12`, the Potency was 21.8 µM (active).
Same read-out and setting: next, `COC(=O)c1sc(N2C(=O)C(O)=C(C(=O)c3ccc(C)o3)C2c2ccc(F)cc2)nc1C` (stereo not drawn): 2.75 µM (active).
The same measure, in the same setting: the result for `COc1ccc(CN2C(=O)c3cccnc3C2=O)cc1S(=O)(=O)NC1CCCCC1` reads 34.6 µM (active).
For `COc1ccc(OC)c(NC(=O)CSc2ccc3nnc(-c4cccnc4)n3n2)c1`, the “activation” value is 26.5% (inactive).
For `COc1ccc(/C=C2/SC(=O)N(CC(=O)Nc3cc(C)on3)C2=O)cc1OC`, the “activation” value is -62% (inactive).
`O=C(O)c1cc(-c2ccco2)nc2ccc(Br)cc12`: the Potency is 17.3 µM (active).
Turning to `CC(=O)Nc1ccc(NC(=O)CSc2ccc3nnc(-c4ccccn4)n3n2)cc1`, the “activation” value was 27% [at 44.7 µM] (inactive).
On to `Cc1c(CCOC(=O)c2cc([N+](=O)[O-])ccc2Cl)sc[n+]1CCCCS(=O)(=O)[O-]`, for which the “activation” value is 8.95% (inactive).
For the compound `Cn1c(N)c(C(=O)CSc2nn(-c3ccc(F)cc3)c(=S)s2)c(=O)n(C)c1=O`, the Potency was 21.8 µM (active).
In the case of `COc1ccc(OC)c(CNC(=O)C2CCN(C(=O)N(C)C)CC2)c1`, the “activation” value is -3.03% (inactive).
In the case of `CC(C)Oc1ccc(S(=O)(=O)N2CCOCC2)cc1NC(=O)c1cc([N+](=O)[O-])ccc1N1CCOCC1`, the Potency is 29.8 µM (active).
With `O=C(O)c1cc(-c2ccc(Br)s2)nc2ccccc12`, the Potency is 3.46 µM (active).
On the same count and under the same terms, the result for `CCCn1c(SCC(=O)Nc2ccc(NC(C)=O)cc2)nc2c1c(=O)n(C)c(=O)n2C` reads 34.6 µM (active).
As for `O=C(Nc1ccccc1C(=O)NCc1ccc(Cl)cc1)c1ccco1`, the “activation” value is -1.91% [at 125 µM] (inactive).
For `O=C(O)c1ccc(N2C(=O)c3cccc4c(C(=O)O)ccc(c34)C2=O)cc1`, the Potency is 47.3 µM (active).
For the compound `CCN(CC)C(=O)c1cc(Cl)ccc1NC(=O)c1ccco1`, the “activation” value was -3.03% [at 125 µM] (inactive).
Take `O=[N+]([O-])c1cc2c(c(CSc3nnc4ccccn34)c1)OCOC2`: the Potency was 11 µM (active).
On the same count and under the same terms, the result for `CCOC(=O)c1sc(NC(=O)CCc2ccc(OC)cc2)nc1C` reads 17.3 µM (active).
